Hits are enriched below; roughly 19% of the tested compounds scored in any of these assays.
HepG2 viability = HepG2 cytotoxicity, counter-screen for TGF-b inhibitors. AID 588856. 410,000 compounds, 0.76% hits. Potency, µM (titrated, usually from 46.1 µM), inactives show at the top dose activity change, negative = cytotoxicity, actives largely listed as cytotoxic. HepG2 CAGA-GFP viability, ATP luminescence, 18 h; also: potency is read from the fitted curve at half-maximal effect
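CellTiter-Glo luminescence gave cytotoxicity after 18 hours at 37 degrees C. The cells were HepG2 CAGA-GFP in 1% FBS DMEM, stimulated with 500 pg/mL TGF-beta after compound addition. %Activity was normalised to no-cell wells (complete cell-killing) and DMSO (no toxicity), and curves were fitted and classified.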
IL1B secr inh = inflammasome signaling inhibition, IL-1 beta readout. AID 743279. activity change, % at 57.5 µM. THP-1 LPS/ATP IL-1B secretion, AlphaLISA, 16 h; hits give low values. 360,000 compounds, 4.7% hits; in the data active = activity change below about -50%; inconclusive = mostly about -30% to -49%; also: % is scaled to controls: 0 for no effect and ±100 for the full control effect
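Secreted IL-1B measured by AlphaLISA bead assay after 16 h compound exposure of THP-1 cells; compounds (final up to 57.5 uM) added 1 h before LPS (250 ng/mL) and ATP (1.25 mM) stimulation; lower signal means less secretion.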
ASM inhibitor = human S-ASM enzyme inhibition | placental ASM, HMU-PC fluorogenic substrate, 60 min | P17405 | 340,000 compounds, 0.006% hits | AID 504937 | Potency, µM (titrated, usually from 57.5 µM), for inactives: at the top dose activity change, negative = inhibition, most hits filed as inhibitors; also: potency is read from the fitted curve at half-maximal effect
Target sequence (P17405 47-631 limits assumed): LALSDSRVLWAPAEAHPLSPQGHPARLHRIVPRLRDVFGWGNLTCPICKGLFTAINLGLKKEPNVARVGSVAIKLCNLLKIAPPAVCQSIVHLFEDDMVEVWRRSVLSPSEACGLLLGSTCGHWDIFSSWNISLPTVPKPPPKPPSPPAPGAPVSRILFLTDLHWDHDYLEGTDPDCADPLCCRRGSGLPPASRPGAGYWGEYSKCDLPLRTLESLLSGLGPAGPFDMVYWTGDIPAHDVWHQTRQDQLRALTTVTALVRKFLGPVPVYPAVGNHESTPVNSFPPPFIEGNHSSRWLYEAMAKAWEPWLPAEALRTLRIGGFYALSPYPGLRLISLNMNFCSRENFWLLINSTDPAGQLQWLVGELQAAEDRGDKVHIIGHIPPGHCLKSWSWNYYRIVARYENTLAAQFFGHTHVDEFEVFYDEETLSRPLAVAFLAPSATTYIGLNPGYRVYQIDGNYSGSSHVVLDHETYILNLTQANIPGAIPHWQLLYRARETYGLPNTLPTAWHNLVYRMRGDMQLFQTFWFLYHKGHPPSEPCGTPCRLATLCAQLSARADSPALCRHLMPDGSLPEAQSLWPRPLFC
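Human placenta-derived ASM preincubated with compound 10 min at room temperature, then reacted with 9 uM (final) fluorogenic HMU-PC substrate for 60 min at 37 C. Stop solution raises pH to 10; fluorescence read at Ex 386/Em 447 nm.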
DT40 TDP1 no CPT = qHTS for Inhibitors of human tyrosyl-DNA phosphodiesterase 1 (TDP1): qHTS in cells in absence of CPT; DT40 Tdp1-/- hTDP1 cells, no CPT, ATP luminescence, 48 h; Potency, µM (series often up to 46.2 µM), without a hit: at the highest dose activity change, negative = growth inhibition, usual class: inhibitors; 420,000 compounds, 15% hits; also: potency is read from the fitted curve at half-maximal effect; % is scaled to controls: 0 for no effect and ±100 for the full control effect; nearly all actives have a fitted effect of over 55% in size
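Readout: luminescence from CellTiter-Glo after 30 min in the dark at RT. Cells: DT40 Tdp1-/- with stable hTDP1, 400/well. Exposure: compounds alone, ≥48 hr, 37 °C.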
TDP1 cell CPT = growth inhibition of DT40 Tdp1-/-;hTDP1 cells with camptothecin (screen for TDP1 inhibitors); chicken DT40 Tdp1-/-;hTDP1 cells + 20 nM CPT, ATP luminescence, 48 h; Potency, µM (highest dose often 46.2 µM), for inactives: at the highest dose activity change, negative = growth inhibition, actives largely listed as inhibitors; 420,000 compounds, 12% hits; AID 686979; also: potency is read from the fitted curve at half-maximal effect; % is scaled to controls: 0 for no effect and ±100 for the full control effect; nearly all actives have a fitted effect of over 55% in size
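Cell growth measured by CellTiter-Glo luminescence after a minimum 48 h, 37 C compound exposure with 20 nM CPT in Tdp1-knockout DT40 cells stably expressing hTDP1, seeded 400/well; qHTS titration format.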
TGFb SMAD3 inh = blocks TGF-b signaling | 410,000 compounds, 1.2% hits | Potency, µM (doses to about 46.1 µM), for inactives: at the top dose activity, negative = inhibition, most hits filed as inhibitors | HepG2 CAGA-GFP TGF-b/SMAD3 reporter, GFP fluorescence, 18 h; TGF-beta stimulated, 500 pg/mL final | AID 588855; also: potency is read from the fitted curve at half-maximal effect; % is scaled to controls: 0 for no effect and ±100 for the full control effect; nearly all actives have a fitted effect of over 65% in size
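HEPG2 CAGA-GFP, 1000 cells/well; 2 h settle, 37 C; cpd via pin tool; TGF-b 500 pg/mL final; 18 h, 37 C; GFP imaging ex488/em500-530; %Activity normalised to -TGF-b and +DMSO controls; CRC fit, curve class.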
Numbers without * were called inactive; i = inactive; ? = inconclusive; . = no result shown. Unless noted, calls follow the shape of the dose curve; as a rule, active = well fitted curve in the direction sought with a large enough effect; inconclusive = small, poorly fitted or top-dose-only effect, or another doubt; inactive = no such curve, though single readings can be large; an effect the other way counts as inactive or inconclusive.

SMILES	HepG2 viability	IL1B secr inh	ASM inhibitor	DT40 TDP1 no CPT	TDP1 cell CPT	TGFb SMAD3 inh
CN(CC(=O)Nc1cccc(F)c1)C(=O)c1ccc(OCc2cn3ccccc3n2)cc1	-9%	-2	6%	15µM*	?	-2%
Cc1ccccc1Cn1nc(C)c(NC(=O)c2noc3c2CC(C(C)(C)C)CC3)c1C (stereo not given)	3%	?	-7%	?	?	?
COc1ccc(C2CC(=O)N(Cc3cccc(C)c3)c3c2c(C)nn3-c2nc(C)cc(C)n2)c(OC)c1 (stereo not given)	4%	.	.	?	?	-1%
CCN(CC)c1ccc(/C=N/NC(=O)c2c[nH]c3ccccc23)cc1	-11%	-27	i	23µM*	?	-24%
CCC1Cc2[nH]c(=S)[nH]c(=O)c2C(c2ccc(Cl)cc2)O1 (stereo not given)	-11%	18	.	23%	15%	-9%
Nc1ncnc2c1ncn2[C@@H]1O[C@H](CNC(=O)[C@@H]2CCCN2S(=O)(=O)c2ccc(F)cc2)[C@@H](O)[C@H]1O	-29%	8	4%	-5%	-12%	3%
Cc1c(Cl)cccc1-c1ccc(/C=C(\C#N)c2nc3ccccc3[nH]2)o1	7.9µM*	.	.	4.1µM*	10µM*	6.3µM*
CCOC(=O)c1ccc(N2C(=O)c3n[nH]c(C)c3C2c2ccccc2)cc1 (stereo not given)	-15%	-6	-4%	-24%	-16%	5%
C[C@H]1CCCCO[C@H](CN(C)C(=O)Nc2ccc(F)cc2)[C@@H](C)CN([C@@H](C)CO)C(=O)c2cc(NC(=O)Nc3ccc4c(c3)OCO4)ccc2O1	-4%	-17	.	?	21µM*	?
Cc1ccc(S(=O)(=O)N2CCN(C(=O)Cc3ccc(S(=O)(=O)N4CCOCC4)s3)CC2)cc1	-16%	3	7%	-19%	-19%	-14%
COc1ccc(-n2ncc(C(=O)Nc3ccc4c(c3)OCO4)c2C2CCN(C(=O)OC(C)(C)C)CC2)cc1	-21%	.	.	?	?	-12%
CC(OC(=O)c1ccc(Cl)c(S(=O)(=O)N2CCOCC2)c1)C(=O)NC1CCCCC1C (stereo not given)	-26%	-6	-1%	?	-8%	0%
N#CC1(Cc2ccc([N+](=O)[O-])cc2)c2ccccc2C=CN1C(=O)c1ccccc1 (stereo not given)	4%	-20	-4%	15µM*	?	2%
CCCc1cc(=O)[nH]c2nnc(SCC(=O)N3CC(C)OC(C)C3)n12 (stereo not given)	1%	2	-4%	-12%	2%	-20%
Cc1cc(C)c2[nH]c(=O)c(CN(CC3CCCO3)C(=O)C3CCCO3)cc2c1 (stereo not given)	-1%	-4	0%	-7%	-14%	28%
CC(=O)/C(C#N)=C1\NC(=O)C(Cc2ccc(F)cc2)S1 (stereo not given)	-5%	21	7%	1.3µM*	?	1%
Cc1ccc(-c2noc(C3CCCN(C(=O)c4ccccc4Br)C3)n2)cc1 (stereo not given)	-16%	5	-14%	21µM*	?	-33%
Nc1ccc2nc(SCC(=O)N3CCOCC3)sc2c1	5%	36	-1%	-21%	3%	12%
Clc1ccc(-c2nnc(-c3ccccc3)o2)cn1	-1%	-1	-3%	2%	3%	4%
COc1ccc(CNC(=O)c2cnn(-c3ccc(OC)cc3)c2C2CCN(C(=O)OC(C)(C)C)CC2)cc1	-7%	.	.	?	?	11µM*
COc1ccc(S(=O)(=O)CCC(=O)N2CCN(c3ccccc3F)CC2)cc1	-20%	-7	3%	?	-7%	-19%
Cc1ccc(-c2noc(-c3ccc(N4CCOCC4)c([N+](=O)[O-])c3)n2)cc1	1%	.	.	21µM*	-14%	?
CCC(=O)O[C@H](CC(=O)O)C[N+](C)(C)C	.	.	.	-8%	-3%	.
Cc1nnc(N/N=C/c2cccc(C(F)(F)F)c2)n1N	-45%	29	0%	-5%	-22%	?
CCN(CC)c1ccc(C(=O)NNC(=O)C2CCN(c3ncnc4sc(C)c(C)c34)CC2)cc1	-34%	-4	.	?	?	-20%
SMILES	HepG2 viability	IL1B secr inh	ASM inhibitor	DT40 TDP1 no CPT	TDP1 cell CPT	TGFb SMAD3 inh
Cc1cc(S(=O)(=O)N(Cc2ccc(C(C)C)cc2)CC2CCCO2)ccc1-n1cnnn1 (stereo not given)	-3%	-79*	-22%	-25%	?	?
CCc1ccc(CNC(=O)c2cc3n(n2)CCCN(Cc2ccccc2)C3=O)cc1	-11%	.	.	?	16µM*	?
Cc1cc(NC(=O)c2coc(=O)c(Br)c2)ccc1C(C)C	-71%	.	205%	1.8µM*	0.52µM*	?
O=C(NCC(=O)N(Cc1ccccc1)C(C(=O)NCC1CCCO1)c1ccccc1)c1ccco1 (stereo not given)	-6%	-17	5%	-30%	-11%	-1%
CCCCCCSc1cccc(-c2nc3ccc(C)cn3c2NCc2ccccc2)c1	-49%	-61*	258%	21µM*	23µM*	?
CCCCC1(C)NC(=O)N(CC(=O)Nc2cc(S(=O)(=O)N3CCOCC3)ccc2Cl)C1=O (stereo not given)	1%	10	0%	-11%	-7%	5%
Oc1c(Br)cc(Br)cc1/C=N/NC(=S)N[C@H]1CC2C=CC1C2 (stereo not given in full)	-41%	90	375%	?	?	?
COc1ccc(C)cc1NC(=O)Nc1ccccc1OCc1cc(=O)n2ccccc2n1	-14%	.	.	?	?	14%
CCO[C@@H]1OC(C(=O)NC2CC2)=C[C@H](C2CCCCC2)[C@H]1CCCO	-28%	-20	0%	?	?	-9%
Cc1ccc(S(=O)(=O)N(C)c2ccc3sc(C)nc3c2)cc1	-24%	27	3%	23µM*	?	-21%
Cc1cc(C)n2nc(C(=O)OCC(=O)N(Cc3ccccc3)C(C)C)nc2n1	0%	28	1%	-13%	6%	4%
COc1ccccc1/C=C/C(=O)c1ccc(NC(C)=O)cc1	-18%	-107*	14%	15µM*	?	?
CC(OC(=O)c1cccnc1Cl)C(=O)Nc1ccc2c(c1)OCO2 (stereo not given)	-21%	12	3%	21µM*	?	-26%
COC(=O)c1ccc(N2CCN(C)CC2)c(NC(=O)c2ccc(Br)o2)c1	-15%	-2	1%	?	?	-3%
Cc1ccc(OCCn2nnc3sc4c(c3c2=O)CCC(C)C4)cc1 (stereo not given)	-5%	.	.	-10%	-1%	-25%
